# Laboratory results: paper PMC5540273 (PLoS ONE, 2017)
# What was measured:
# Conditions in all cases: concentration: 1 μM, replicates: in singlicate; n = 1
# [1] = tested on: EPHA7
# [2] = tested on: EPHA8
# [3] = tested on: EPHB1
# [4] = tested on: EPHB2
# [5] = tested on: EPHB3
# [6] = tested on: EPHB4
# [7] = tested on: EPHB6
# [8] = tested on: ERBB2
# [9] = tested on: ERBB3
# [10] = tested on: ERBB4
# 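Further: KINOMEscan kinase panel screen.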
Structure (SMILES),%Inh [1] [%],%Inh [2] [%],%Inh [3] [%],%Inh [4] [%],%Inh [5] [%],%Inh [6] [%],%Inh [7] [%],%Inh [8] [%],%Inh [9] [%],%Inh [10] [%]
O=c1[nH]cc(-c2ccc(N3CCOCC3)cc2)c2sc(-c3cn[nH]c3)cc12 [GSK2276055],9,12,6,0,0,2,31,3,0,24
O=C(Nc1n[nH]c2cc(-c3ccoc3)ccc12)C1CC1 [SB-738481],0,31,0,0,0,5,10,0,0,0
O=C(Nc1cccc(-c2nn3ncccc3c2-c2ccnc(Nc3ccccc3)n2)c1)c1c(F)cccc1F [GSK198271],5,19,18,11,1,6,63,95.2,80,100
Cc1occc1-c1ncc(OC[C@@H](N)Cc2c[nH]c3ccccc23)cc1-c1ccc2[nH]nc(C)c2c1.O=C(O)C(F)(F)F [GSK682037],6,39,10,0,17,14,0,81,0,47
O=C(NC1CCN(c2ccnc(Nc3ccc(F)cc3)n2)C1)c1cc2ccccc2s1 (stereo not shown) [GSK1379716],7,14,9,18,17,15,0,42,22,28
CCc1ccc(-c2ccc3c(c2)-c2c(cnn2C)S(=O)(=O)N3C)cc1,0,0,0,0,0,1,25,0,0,4
Oc1cc(Nc2ccnc3cc(I)ccc23)ccc1F [GW552771],0,49,39,14,4,45,24,22,0,36
COc1ccc(-c2coc3ccc(-c4nnc(SCc5ccc(OC)c(C(F)(F)F)c5)o4)cc23)cc1,19,14,26,24,20,0,16,19,28,21
COc1ccc(Nc2nccc(N3CCC(NC(=O)Nc4cccc(OC)c4)C3)n2)cc1 (stereo not shown) [GSK1379742],6,11,9,0,12,0,9,34,4,0
Cl.c1ccc(-c2ccc3c(Nc4ccc5[nH]ncc5c4)ccnc3c2)nc1 [GW440137],0,16,13,0,0,6,46,34,35,31
CC(C)(C)c1ccc2nccc(Nc3cccc(O)c3)c2c1 [GW856795],0,56,22,17,57,37,3,88,44,37
COc1cccc(NC(=O)NC2CCN(c3ccnc(Nc4cc(OC)c(OC)c(OC)c4)n3)C2)c1 (stereo not shown) [GSK1379763],6,4,11,8,0,7,94.3,0,0,30
Cc1cccc(Nc2nc(N[C@H]3CCNC3)ncc2C(N)=O)c1.Cl [GSK2197149],10,15,27,0,12,0,0,13,0,23
CCS(=O)(=O)c1ccc(OC)c(Nc2nccc(-c3c(-c4cccc(NC(=O)c5c(F)cccc5F)c4)nn4ncccc34)n2)c1 [GSK326180],5,24,15,12,100,12,16,99.3,0,100
Nc1ncc(-c2cccnc2)c2scc(-c3ccc4c(c3)CCN4C(=O)Cc3ccccc3)c12 [GSK683281],19,26,21,9,12,2,98.1,1,0,2
COc1cccc(-c2ccc3c(NC(=O)C4CC4)n[nH]c3n2)c1 [SB-710903],16,30,0,24,24,16,48,51,0,36

Structure (SMILES),%Inh [1] [%],%Inh [2] [%],%Inh [3] [%],%Inh [4] [%],%Inh [5] [%],%Inh [6] [%],%Inh [7] [%],%Inh [8] [%],%Inh [9] [%],%Inh [10] [%]
CNC(=O)c1ccccc1Nc1nc(Nc2ccc(N3CCOCC3)cc2)ncc1Cl.Cl [GSK1576028],88,40,71,23,2,46,95.2,79,0,93.4
Cc1cccc(NC(=O)Nc2ccc(Oc3ncnc4ccn(C)c34)cc2)c1,18,0,6,0,21,0,91,49,0,12
Nc1n[nH]c2cnc(-c3ccccc3)cc12 [SB-642124],65,51,19,40,16,18,0,0,0,24
COCCOCCOc1cc2ncc3c4ccc(C#N)cc4[nH]c3c2cc1OC,11,9,6,23,11,25,56,34,0,0
COc1cc(Nc2nccc(-c3c(-c4cccc(NC(=O)c5c(F)cccc5F)c4)nn4ncccc34)n2)cc(OC)c1OC [GSK327238],9,56,35,93,0,15,97.4,98.6,96,99.4
Cc1ccc(C)c(NC(=O)NC2CCN(c3ccnc(Nc4ccc(F)cc4)n3)C2)c1 (stereo not shown) [GSK1379720],0,0,0,16,8,6,24,43,11,47
Fc1ccc(-c2ncn(C3CCNCC3)c2-c2ccnc(Oc3ccc(-c4ccccc4)cc3)n2)cc1 [SB-245391],3,8,10,6,16,17,15,62,33,6
O=C(Nc1ccccc1F)NC1CCN(c2ccnc(Nc3ccc(F)cc3)n2)CC1 [GSK1379800],0,0,17,0,11,8,18,33,3,32
CC(C)c1nc(-c2cccc(NS(=O)(=O)c3c(F)cccc3F)c2F)c(-c2ccnc(Nc3ccc(N4CCOCC4)nc3)n2)s1 [GSK2008607],0,99.4,40,0,0,0,99,92.1,97.7,97.7
Nc1ncnc2c1nc(-c1ccccc1)n2-c1ccccc1 [SKF-97293],0,7,15,0,29,10,16,14,43,0
c1ccc(Oc2ccc(Nc3ccnc4cc(-c5ccc(CNCCN6CCOCC6)o5)ccc34)cc2)nc1 [GW567145],0,7,0,5,0,0,98,44,98.4,7
NCCCC(NC(=O)c1cc(Br)c(-c2ccnc3[nH]ccc23)s1)c1ccccc1.O=C(O)C(F)(F)F.O=C(O)C(F)(F)F (stereo not shown) [GSK1287544],8,7,30,0,0,15,0,0,0,15
CN(c1ccc(NC(=O)Nc2cc(C(F)(F)F)ccc2F)cc1)c1ccnc(Nc2ccc(S(N)(=O)=O)cc2)n1 [GW809893],97.9,99.9,97.5,95.7,50,95,98.8,0,35,0
CN1CCN(Cc2cccc(-c3ccc4c(Nc5ccc(Oc6ccccc6)cc5)ccnc4c3)c2)CC1 [GW578342],0,0,25,16,7,10,87,62,99.1,55
COc1ccc(Nc2nccc(NCCNC(=O)c3cc4ccccc4s3)n2)cc1 [GSK1379896],0,3,16,0,5,0,0,4,0,0
